{"source": "ChEMBL document CHEMBL3988442", "about": "“University of Dundee, Small-Polar-MMV Screening Library” (2021)", "note": "In all, about 48,000 compounds went through this assay and about 13,000 (27%) showed an effect of 50% or more. This is one part of the list.", "data": [{"tested_on": "Wolbachia pipientis", "assay": "Anti-Wolbachia Cell-Based Screen", "format": "functional", "design": "scale not given: in the data most compounds retested in dose-response had high values", "conditions": "5 µM", "units": {"Percent Effect": "%"}, "values": [{"smiles": "NC(=O)CSCC(=O)N1CCc2cc(Cl)cc(Cl)c2C1", "Percent Effect": -10.26}, {"smiles": "O=C(c1ccco1)N1CCCC(c2cc(C(F)F)n3ncnc3n2)C1", "note": "(stereo unspecified)", "Percent Effect": -11.1}, {"smiles": "c1coc(CN2CCn3c(CN4CCOCC4)nnc3C2)c1", "Percent Effect": 0.1546}, {"smiles": "CC(=O)NCCc1nc(C(C)C)nn1-c1ccncc1C", "Percent Effect": -7.062}, {"smiles": "CC(=O)N1CCCC(c2nc(N(C)C)ncc2-c2ccccc2)C1", "note": "(stereo unspecified)", "Percent Effect": 94.88}, {"smiles": "CCc1nc(N)nc(NCc2cnn3cccnc23)c1C", "Percent Effect": -10.8}, {"smiles": "Cc1cccnc1CN1CCCCC1c1ccn2ccnc2n1", "note": "(stereo unspecified)", "Percent Effect": 107.3}, {"smiles": "Cc1ccc(C(=O)NCCCN(C(C)C)S(C)(=O)=O)c(=O)[nH]1", "Percent Effect": 16.76}, {"smiles": "CCOc1ccc(N(C)Cc2nnc(C3CC3)o2)cc1", "Percent Effect": -1.111}, {"smiles": "CC(=O)N1CCC(c2cc(C(F)(F)F)nc3nccn23)CC1", "Percent Effect": 113.6}, {"smiles": "O=C(NCCn1cccc1)C1CCCN(C2CCCC2)C1", "note": "(stereo unspecified)", "Percent Effect": -8.525}, {"smiles": "CCS(=O)(=O)NC(C(=O)NC)c1ccc(F)c(F)c1", "note": "(stereo unspecified)", "Percent Effect": -1.609}, {"smiles": "CC1=N[C@@]2(CC[C@@H]3CN(S(C)(=O)=O)C[C@@H]32)C(=O)N1CC(C)C", "Percent Effect": -10.09}, {"smiles": "COCCN1CCC12CCN(C(=O)c1ccsc1)CC2.O=C(O)C(F)(F)F", "Percent Effect": -8.3}, {"smiles": "Cn1ccnc1SCC(=O)NCCC1CCCO1", "note": "(stereo unspecified)", "Percent Effect": 1.622}, {"smiles": "CCC(CC)NC(=O)CN1CCN(C(=O)N(C)C)CC1", "Percent Effect": 29.72}, {"smiles": "O=C(NCc1n[nH]c2c1CCCCC2)c1cnn2c1CCCC2", "Percent Effect": -12.98}, {"smiles": "Cc1nc([C@H]2C[C@@H]3CCN(Cc4ccc5c(c4)OCO5)C[C@H]3O2)no1", "Percent Effect": -27.54}, {"smiles": "COCCCC1CCCN(C(=O)CCc2cc(O)no2)C1", "note": "(stereo unspecified)", "Percent Effect": -11.88}, {"smiles": "CC(=O)NCCNC(=O)NCc1ccc(Br)cc1Cl", "Percent Effect": -4.256}, {"smiles": "C1CC(CN2CC[C@@H]3O[C@@H](c4nnc(C5CC5)o4)C[C@H]3C2)CCO1", "Percent Effect": 104.3}, {"smiles": "Cc1cc(C(=O)N2CCc3nc(N4CCCC4)nc(C)c3CC2)c(C)o1", "Percent Effect": 102.5}, {"smiles": "CN(C)CCC1CCCCN1Cc1cnn(C)c1C1CC1", "note": "(stereo unspecified)", "Percent Effect": -0.7786}, {"smiles": "Cn1ccc(C(=O)N2C[C@@H]3CCN(c4cccnc4)C[C@@H]3C2)n1.O=C(O)C(F)(F)F", "Percent Effect": -11}, {"smiles": "Cc1ccc(Cl)c(C(C(=O)O)N(C)Cc2cnn(C)c2)c1", "note": "(stereo unspecified)", "Percent Effect": -5.56}, {"smiles": "CC(O)CNC(=O)NCc1ccc(N2CCNC(=O)C2)cc1", "note": "(stereo unspecified)", "Percent Effect": -1.608}, {"smiles": "CN(CC(=O)NCCc1cc2ccccc2o1)S(C)(=O)=O", "Percent Effect": 6.714}, {"smiles": "O=S(=O)(Cc1ccccc1F)Cc1nnnn1C1CC1", "Percent Effect": 106.9}, {"smiles": "Cc1ccc(N(C)S(=O)(=O)c2cc(C(=O)O)cs2)cc1", "Percent Effect": 139}, {"smiles": "c1cncc(CNc2ncnc3c2CCN(Cc2ccsc2)CC3)c1", "Percent Effect": -11.45}, {"smiles": "CS(=O)(=O)NC[C@@H]1OC[C@H]2CN(Cc3ccccc3)CC[C@H]21.O=C(O)C(F)(F)F", "Percent Effect": 107.1}, {"smiles": "O=C(c1cscn1)N1CCC2(CCN(Cc3nccs3)CC2)CC1", "Percent Effect": -43.87}, {"smiles": "CN(C)CC1(O)CCN(C(=O)c2ccc(-n3cnnc3)cc2Cl)C1", "note": "(stereo unspecified)", "Percent Effect": -7.306}, {"smiles": "Cn1cccc1C(=O)NCc1cn2c(n1)CN(CC1CCOC1)CC2", "note": "(stereo unspecified)", "Percent Effect": -25.14}, {"smiles": "CC(=O)N1CCC(C(=O)Nc2nnc(C(F)(F)F)[nH]2)CC1", "Percent Effect": -2.768}, {"smiles": "COc1ccc(Br)cc1SCCCS(C)(=O)=O", "Percent Effect": 100.1}, {"smiles": "CC(C)(CO)CCCNC(=O)NC1(c2cccc(F)c2)CC1", "Percent Effect": 104.1}, {"smiles": "CC1CN(CCc2ccccn2)CCN1c1ccc2nncn2n1", "note": "(stereo unspecified)", "Percent Effect": 129.7}, {"smiles": "Cc1ncc2c(n1)CN(Cc1cn3ccsc3n1)CC2", "Percent Effect": -12.96}, {"smiles": "CC(C)(O)CCc1ccc(C(=O)N2CCN(CC(F)(F)F)CC2)cc1", "Percent Effect": 0.1309}, {"smiles": "CC(=O)N(Cc1noc(C2CC2)n1)C1CCN(Cc2cccnc2)C1", "note": "(stereo unspecified)", "Percent Effect": 56.34}, {"smiles": "CNc1cc(C2CCCN2C(=O)c2ccc(=O)[nH]n2)ccn1.O=CO", "note": "(stereo unspecified)", "Percent Effect": 167.7}, {"smiles": "Cc1n[nH]c(C2CN(CC(=O)NCCc3ccsc3)CCO2)n1", "note": "(stereo unspecified)", "Percent Effect": -13.37}, {"smiles": "CCC(C)NS(=O)(=O)Cc1cccc(NC(=O)c2ccc[nH]2)c1", "note": "(stereo unspecified)", "Percent Effect": -2.911}, {"smiles": "N#Cc1cn[nH]c1NCc1cc(I)cc(I)c1O", "Percent Effect": 96}, {"smiles": "CN(CC(F)(F)F)C(=O)CNC(=O)Cc1ccc(O)cc1Cl", "Percent Effect": -9.929}, {"smiles": "COCCN1CC(c2nc(CSC)no2)CCC1=O", "note": "(stereo unspecified)", "Percent Effect": 7.021}, {"smiles": "COCc1noc(Cn2ncn3cccc3c2=O)n1", "Percent Effect": -2.273}, {"smiles": "CN1CCC(c2nnc3ccc(C(=O)N4CCCCC4)cn23)C1.O=C(O)C(F)(F)F", "note": "(stereo unspecified)", "Percent Effect": -6.443}, {"smiles": "COc1cc2c(cc1OC)S(=O)(=O)N(Cc1cnn(C)c1)C2=O", "Percent Effect": -5.179}, {"smiles": "CN(Cc1ccsc1)C(=O)CN1CCOC(Cn2cncn2)C1", "note": "(stereo unspecified)", "Percent Effect": 122.3}, {"smiles": "CN1CCN(c2ccc(C(=O)N3CCCC(c4ncc[nH]4)C3)cc2)CC1", "note": "(stereo unspecified)", "Percent Effect": -9.853}, {"smiles": "CCO[C@H]1CC[C@H]2[C@H]1OCCN2C(=O)COc1ccccc1", "Percent Effect": 74.73}, {"smiles": "O=c1[nH]c(=O)n(CC(O)c2ccc(F)cc2F)cc1Cl", "note": "(stereo unspecified)", "Percent Effect": -0.7239}, {"smiles": "Cc1cc(CCC(=O)NCc2ncc[nH]2)ccc1Br", "Percent Effect": 105.6}, {"smiles": "O=C1NCCCCC1NS(=O)(=O)N1CCCCC1", "note": "(stereo unspecified)", "Percent Effect": 30.79}, {"smiles": "O=C(c1ncc[nH]1)N1CCC(n2cc(-c3cccc(Cl)c3)nn2)CC1", "Percent Effect": -7.325}, {"smiles": "CC(=O)Nc1nc(C2CCN(CC(N)=O)CC2)cs1", "Percent Effect": -6.255}, {"smiles": "CSc1ccc(CNC(=O)C2CC(=O)N(C(C)(C)C)C2)cc1", "note": "(stereo unspecified)", "Percent Effect": 13.09}, {"smiles": "CCc1nc(C)c([C@H]2CN(C)C[C@@H]2C(=O)NC(C)(C)c2ccccc2)[nH]1", "Percent Effect": -16}, {"smiles": "CCCC(Cn1cnc(-c2ccccc2)c1-c1cncn1CC)N(C)C", "note": "(stereo unspecified)", "Percent Effect": 8.465}, {"smiles": "CNC(=O)C1CCN(C(=O)c2coc(COc3ccc(OC)cc3)n2)C1", "note": "(stereo unspecified)", "Percent Effect": -10.95}, {"smiles": "Cc1nc(CN2CCN(C(=O)CCc3cccnc3)CC2)no1", "Percent Effect": -0.7807}, {"smiles": "Cc1cc(C)c(CNC(=O)N2CCC(N3CCCC3)CC2)c(=O)[nH]1", "Percent Effect": 3.168}, {"smiles": "CCC[C@H]1CN(CCS(C)(=O)=O)C[C@@H]1NC(=O)c1cc(CC)on1", "Percent Effect": 21.57}, {"smiles": "CN(Cc1cc(-c2cccnc2)no1)C(=O)[C@@H]1CSCN1C", "Percent Effect": -21.19}, {"smiles": "CSCCC(=O)N1CCCC1c1ccsc1", "note": "(stereo unspecified)", "Percent Effect": -16.09}, {"smiles": "Cc1cc(C)c2c(OCC(=O)NC(C)C)nn(C)c2n1", "Percent Effect": -14.3}, {"smiles": "CCCS(=O)(=O)CC(=O)N1CCN(CC2CC2)c2ccccc21", "Percent Effect": -17.3}, {"smiles": "Nc1nccnc1C(=O)N(Cc1ccco1)CC1CCCO1", "note": "(stereo unspecified)", "Percent Effect": 3.477}, {"smiles": "Cc1nn(C)c2c(N(C)Cc3ccco3)nc(C3CC3)nc12", "Percent Effect": 91.93}]}]}
